From PubChem BioAssay
This is a sample that favours compounds with a hit; in the whole collection about 3.8% have one here.
HT1080 IDH1KD tx: qHTS for induction of synthetic lethality in tumor cells producing 2HG: qHTS for the HT-1080-IDH1KD cell line | HT-1080 IDH1 knockdown viability, ATP luminescence, 48 h | Potency, µM (doses to about 46.1 µM), most hits filed as cytotoxic | hit rate 2% among 360,000 | AID 686971, 2013
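Cytotoxicity counter-line: IDH1KD HT-1080, 48 h, CellTiter-Glo. Curves classed by r2, magnitude and activity.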
HepG2 tox: qHTS for Inhibitors of TGF-b: Cytotox Counterscreen. HepG2 CAGA-GFP viability, ATP luminescence, 18 h. Potency, µM (doses to about 46.1 µM), hits mostly cytotoxic. hit rate 0.76% among 410,000
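HepG2 CAGA-GFP cells (1000/well, DMEM with 1% FBS) received compound, then TGF-beta at 500 pg/mL final, and were incubated 18 hours at 37 degrees C. Viability was read by CellTiter-Glo luminescence. Media-only wells were set as complete cell-killing and DMSO as no toxicity.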
ATXN2 expr inh: Primary qHTS for Inhibitors of ATXN expression. HEK-293 ATXN2-luciferase reporter, luminescence, 24 h. Potency, µM (series often up to 57 µM), actives largely listed as inhibitors. hit rate 0.72% among 360,000. AID 1745845, 2022; note: nearly all actives have a fitted effect of over 55% in size
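ATXN2-luciferase reporter cells (luciferase flanked by upstream and downstream ATXN2 gene portions) were treated 24 h at 37 °C with compounds at up to 57 uM. SteadyGlo luminescence gave expression; GF-AFC fluorescence gave viability.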
S2 tox: Viability Counterscreen for Primary qHTS for Inhibitors of ATXN expression. S2 cells (HEK-293 line with an ATXN2-luciferase reporter) viability, CellTiter-Fluor protease fluorescence, 24 h. Potency, µM (top dose mostly 56.7 µM), usual class: cytotoxic. hit rate 0.49% among 400,000; note: nearly all actives have a fitted effect of over 40% in size
TGFb inhibitor: qHTS for Inhibitors of TGF-b; HepG2 CAGA-GFP TGF-b/SMAD3 reporter, GFP fluorescence, 18 h; TGF-beta stimulated, 500 pg/mL final; hit rate 1.2% among 410,000; Potency, µM (top dose mostly 46.1 µM), actives largely listed as inhibitors; note: nearly all actives have a fitted effect of over 65% in size
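Smad-responsive CAGA-GFP expression was quantified in HEPG2 cells exposed to compounds and 500 pg/mL final TGF-beta for 18 h at 37 degrees C; unstimulated wells defined full inhibition.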
HT1080NT lethal: qHTS for induction of synthetic lethality in tumor cells producing 2HG: qHTS for the HT-1080-NT fibrosarcoma cell line; HT-1080-NT fibrosarcoma viability, CellTiter-Glo ATP luminescence, 48 h; Potency, µM (top dose mostly 46.1 µM), actives largely listed as cytotoxic; hit rate 1.6% among 360,000; AID 686970, 2013;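 note: NT is the 2HG producing partner of a matched IDH1 knockdown line; nearly all actives have a fitted effect of over 55% in size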
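Toxicity toward the 2HG-producing NT line was scored as %Activity, normalised to DMSO and no-cell wells, from CellTiter-Glo luminescence after 48 hours' treatment.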
Of the large screens only hits and unclear results are named; the others gave an inactive call; ! = not active in a repeat. Calls come from the whole dose curve; as a rule, active = well fitted curve in the direction sought with a large enough effect; inconclusive = small, poorly fitted or top-dose-only effect, or another doubt; inactive = no such curve, though single readings can be large; an effect the other way counts as inactive or inconclusive.

COc1ccccc1-c1ccnc(-n2ncc(C(=O)N3CCN(C4CCCC4)CC3)c2-c2ccco2)n1	none (no result: HT1080 IDH1KD tx, HepG2 tox, ATXN2 expr inh, TGFb inhibitor, HT1080NT lethal)
Cc1ccc(NC(=O)c2ncn(CCCN3CCN(Cc4cccc5ccccc45)CC3)n2)cc1C	HT1080 IDH1KD tx inconclusive, ATXN2 expr inh inconclusive, S2 tox 32µM, TGFb inhibitor inconclusive, HT1080NT lethal inconclusive
COC(=O)C1=C(C(=O)OC)C(C(=O)OC)C(C(=O)OC)C(C(=O)OC)(C(=O)OC)C(C(=O)OC)=C1C(=O)OC (stereo unspecified)	HT1080 IDH1KD tx inconclusive, ATXN2 expr inh inconclusive, S2 tox 34µM
CCOC(=O)c1c(C)[nH]c(C(=O)N/N=C/c2cc([N+](=O)[O-])ccc2O)c1C	HT1080 IDH1KD tx inconclusive, ATXN2 expr inh inconclusive, S2 tox inconclusive
CCOC(=O)CCCC(=O)N1CCN(/[N+]([O-])=N/Oc2ccc([N+](=O)[O-])cc2[N+](=O)[O-])CC1	TGFb inhibitor inconclusive (no result: HT1080 IDH1KD tx, ATXN2 expr inh, S2 tox, HT1080NT lethal)
COc1ccc(OCC(=O)Nc2ccc3c(c2)N(C)C(=O)c2ccccc2S3)cc1	ATXN2 expr inh inconclusive, S2 tox inconclusive (no result: HT1080 IDH1KD tx, HT1080NT lethal)
O=C(Nc1ccc(-c2csc(Nc3ccccc3)n2)cc1)c1cc([N+](=O)[O-])cc(C(F)(F)F)c1	ATXN2 expr inh inconclusive, S2 tox 13µM, TGFb inhibitor inconclusive
Cn1nnnc1Sc1ncnc2scc(-c3cccc(S(C)(=O)=O)c3)c12	ATXN2 expr inh 8.91µM, S2 tox inconclusive, TGFb inhibitor inconclusive (no result: HT1080 IDH1KD tx, HT1080NT lethal)
CCCCc1ccc(Nc2nc(CCC)cc(=O)[nH]2)cc1	HT1080 IDH1KD tx inconclusive, ATXN2 expr inh inconclusive, TGFb inhibitor inconclusive, HT1080NT lethal 21µM (no result: S2 tox)
CCOC(=O)c1[nH]c(C=O)c(C(=O)OCC)c1C	HT1080 IDH1KD tx 3.66µM, S2 tox inconclusive, HT1080NT lethal 1.64µM
CCOc1ccc(NC(=O)C(=O)NCC(c2cccnc2)N2CCc3ccccc32)cc1 (stereo unspecified)	TGFb inhibitor inconclusive (no result: HT1080 IDH1KD tx, ATXN2 expr inh, S2 tox, HT1080NT lethal)
CS(=O)(=O)c1ncc(Cl)c(C(=O)Nc2ccc(N3CCOCC3)cc2)n1	HT1080 IDH1KD tx 1.6µM, ATXN2 expr inh inconclusive, TGFb inhibitor inconclusive, HT1080NT lethal 3.5µM (no result: S2 tox)
COc1ccc(-c2noc(-c3ccc(N4CCN(c5ccccc5OC)CC4)c([N+](=O)[O-])c3)n2)cc1	TGFb inhibitor inconclusive (no result: HT1080 IDH1KD tx, HT1080NT lethal)
CCC1(C2CCN(Cc3ccoc3)CC2)NC(=O)N(CC2COc3ccccc3O2)C1=O (stereo unspecified)	none (no result: HT1080 IDH1KD tx, HepG2 tox, ATXN2 expr inh, TGFb inhibitor, HT1080NT lethal)
O=C(Nc1ccc(N2CCOCC2)cc1)c1cnccn1	ATXN2 expr inh 2.5µM
COc1ccc(N2C(=O)CSC23C(=O)N(CC(=O)NC2CCCCC2)c2ccccc23)cc1 (stereo unspecified)	none (no result: HT1080 IDH1KD tx, ATXN2 expr inh, S2 tox, HT1080NT lethal)
COc1cccc(C(C)(O)c2nc(-c3cccc(C(F)(F)F)c3)cs2)c1 (stereo unspecified)	HT1080 IDH1KD tx inconclusive, TGFb inhibitor inconclusive, HT1080NT lethal 18µM
O=C(CCN1Cc2ccccc2C1)c1ccc2c(c1)OCCO2	HT1080 IDH1KD tx 11µM, HepG2 tox 10µM, ATXN2 expr inh inconclusive, TGFb inhibitor 13µM, HT1080NT lethal inconclusive (no result: S2 tox)
O=C(Nc1cccc(-c2csc(Nc3cccc(C(F)(F)F)c3)n2)c1)c1cc([N+](=O)[O-])cc(C(F)(F)F)c1	none
CN(C1=NC(=O)C(CC(=O)Nc2ccc(Br)cc2)S1)c1ccc(O)cc1 (stereo unspecified)	HT1080 IDH1KD tx 7.9µM, S2 tox inconclusive, TGFb inhibitor inconclusive, HT1080NT lethal inconclusive
CCCc1c(-c2cccc(Br)c2)ncn1Cc1ccccc1OC	HT1080 IDH1KD tx inconclusive, S2 tox inconclusive, HT1080NT lethal inconclusive (no result: HepG2 tox, TGFb inhibitor)
COc1ccc(OCC(=O)OCc2cc(=O)n3nc(C4CCCCC4)sc3n2)cc1	none (no result: HT1080 IDH1KD tx, HT1080NT lethal)
Cc1ccc(NC(=O)c2cc(N3CCOCC3)nc3ccccc23)cc1	HT1080 IDH1KD tx inconclusive, HT1080NT lethal 10µM
CC(C)NC(=O)c1c(O)c2ccccc2[nH]c1=O	HT1080 IDH1KD tx 3.2µM, HT1080NT lethal inconclusive
COc1ccccc1N(C(=O)c1snc(C(N)=O)c1N)C(C(=O)NCc1ccccc1)c1ccc(O)cc1 (stereo unspecified)	none
Cc1ccc(NC(=O)CSc2nccn2C2CCCC2)cc1	none (no result: HT1080 IDH1KD tx, ATXN2 expr inh, S2 tox, HT1080NT lethal)
O=C(C=Cc1ccc(CN(CCO)CCc2c[nH]c3ccccc23)cc1)NO	none (no result: HT1080 IDH1KD tx, HepG2 tox, S2 tox, TGFb inhibitor, HT1080NT lethal)
CC1=CC(C)(C)N(S(=O)(=O)c2ccc(C)cc2)c2ccccc21	HT1080 IDH1KD tx inconclusive, TGFb inhibitor inconclusive, HT1080NT lethal 6.3µM
